# Data as given in ChEMBL document CHEMBL3988442, “University of Dundee, Small-Polar-MMV Screening Library” (2021).
# For part of these data: Entries with a potency or affinity are not part of this list.
# Key:
# Design in all cases: scale not given: direction of the effect not stated beside the values
# [1] = molecular target: Protein translocase subunit SecA (Escherichia coli (strain K12)) (UniProt P10408); assay: Assay to Identify E. coli SecA ATPase Inhibitors; type: functional; settings: 30 µM
# Protein translocase subunit SecA (Escherichia coli (strain K12)), sequence (P10408 whole entry): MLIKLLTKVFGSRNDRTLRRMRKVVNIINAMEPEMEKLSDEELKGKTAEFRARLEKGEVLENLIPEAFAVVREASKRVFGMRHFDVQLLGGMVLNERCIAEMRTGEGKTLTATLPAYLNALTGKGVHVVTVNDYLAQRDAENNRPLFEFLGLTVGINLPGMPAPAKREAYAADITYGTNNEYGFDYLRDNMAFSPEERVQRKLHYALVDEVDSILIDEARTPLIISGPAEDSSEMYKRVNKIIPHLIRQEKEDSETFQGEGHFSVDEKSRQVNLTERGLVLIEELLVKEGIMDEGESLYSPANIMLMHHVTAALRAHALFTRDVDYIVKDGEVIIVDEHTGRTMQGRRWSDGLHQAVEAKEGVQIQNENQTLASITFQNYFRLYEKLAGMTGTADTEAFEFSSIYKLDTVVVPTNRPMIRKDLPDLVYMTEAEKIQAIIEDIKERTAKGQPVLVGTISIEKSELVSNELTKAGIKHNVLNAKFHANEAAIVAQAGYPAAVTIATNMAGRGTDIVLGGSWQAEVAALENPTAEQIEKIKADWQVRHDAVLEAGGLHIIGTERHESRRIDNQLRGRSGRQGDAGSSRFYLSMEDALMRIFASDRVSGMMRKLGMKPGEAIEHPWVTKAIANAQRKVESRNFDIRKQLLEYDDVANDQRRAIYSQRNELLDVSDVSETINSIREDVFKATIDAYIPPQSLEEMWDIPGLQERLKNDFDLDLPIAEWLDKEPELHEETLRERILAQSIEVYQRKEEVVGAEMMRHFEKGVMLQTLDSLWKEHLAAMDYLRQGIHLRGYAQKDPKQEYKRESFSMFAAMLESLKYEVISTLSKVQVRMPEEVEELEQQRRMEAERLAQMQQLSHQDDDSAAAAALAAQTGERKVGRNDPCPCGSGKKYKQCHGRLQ
# [2] = molecular target: T1, Ubiquitin-activating enzyme e1, putative (Leishmania donovani (strain BPK282A1)) (UniProt E9BSI1); assay: Leishmania donovani Ubiquitin Activating Enzyme (LdE1); type: functional; settings: 30 µM
# T1 sequence (whole entry): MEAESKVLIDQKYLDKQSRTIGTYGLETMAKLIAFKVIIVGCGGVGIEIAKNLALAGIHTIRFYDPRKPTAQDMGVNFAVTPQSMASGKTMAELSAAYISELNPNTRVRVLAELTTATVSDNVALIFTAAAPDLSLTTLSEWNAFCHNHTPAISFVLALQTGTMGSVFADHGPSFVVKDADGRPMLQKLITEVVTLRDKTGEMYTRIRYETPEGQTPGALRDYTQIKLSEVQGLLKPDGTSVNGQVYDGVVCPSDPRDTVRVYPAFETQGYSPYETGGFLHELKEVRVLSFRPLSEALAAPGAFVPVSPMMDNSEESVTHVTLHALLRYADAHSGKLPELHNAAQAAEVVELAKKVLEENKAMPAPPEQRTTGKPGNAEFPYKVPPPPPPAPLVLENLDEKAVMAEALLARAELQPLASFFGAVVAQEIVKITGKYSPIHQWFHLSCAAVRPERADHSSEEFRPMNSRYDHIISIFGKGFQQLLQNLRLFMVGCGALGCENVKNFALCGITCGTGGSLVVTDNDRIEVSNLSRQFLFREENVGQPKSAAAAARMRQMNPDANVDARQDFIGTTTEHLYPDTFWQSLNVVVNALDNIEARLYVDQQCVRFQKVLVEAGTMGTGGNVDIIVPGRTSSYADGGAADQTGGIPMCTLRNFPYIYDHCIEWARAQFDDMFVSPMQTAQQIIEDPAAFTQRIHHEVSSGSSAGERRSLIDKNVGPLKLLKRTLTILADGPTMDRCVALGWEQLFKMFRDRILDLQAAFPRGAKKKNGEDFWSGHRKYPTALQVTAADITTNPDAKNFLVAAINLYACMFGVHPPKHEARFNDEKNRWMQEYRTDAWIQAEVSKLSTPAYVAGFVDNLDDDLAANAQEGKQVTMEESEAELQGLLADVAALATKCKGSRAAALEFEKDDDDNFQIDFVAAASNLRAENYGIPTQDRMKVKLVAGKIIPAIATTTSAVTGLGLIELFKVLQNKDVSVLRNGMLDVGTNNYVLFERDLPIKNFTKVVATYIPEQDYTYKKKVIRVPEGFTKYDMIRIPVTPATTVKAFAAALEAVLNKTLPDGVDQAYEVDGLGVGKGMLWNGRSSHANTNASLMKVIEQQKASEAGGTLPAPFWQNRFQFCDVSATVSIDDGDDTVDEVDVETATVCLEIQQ
# [3] = molecular target: AMP-activated protein kinase, AMPK (Homo sapiens) (UniProt P54646+O43741+P54619+Q9UGJ0+Q9Y478+Q13131+Q9UGI9); assay: AMP-dependent Kinase enzyme assay. An in vitro enzyme assay that detects ADP turnover that is directly proportional to AMPK activity. This uses naive AMPK that is activated during the assay with MK-8722; type: functional; settings: 30 µM
# [4] = molecular target: Sialic acid-binding Ig-like lectin 9 (Homo sapiens) (UniProt Q9Y336); assay: Hs-Siglec9 ALPHAscreen SOP 20170721; settings: 10 µM
# Sialic acid-binding Ig-like lectin 9 (Homo sapiens), sequence (Q9Y336 whole entry): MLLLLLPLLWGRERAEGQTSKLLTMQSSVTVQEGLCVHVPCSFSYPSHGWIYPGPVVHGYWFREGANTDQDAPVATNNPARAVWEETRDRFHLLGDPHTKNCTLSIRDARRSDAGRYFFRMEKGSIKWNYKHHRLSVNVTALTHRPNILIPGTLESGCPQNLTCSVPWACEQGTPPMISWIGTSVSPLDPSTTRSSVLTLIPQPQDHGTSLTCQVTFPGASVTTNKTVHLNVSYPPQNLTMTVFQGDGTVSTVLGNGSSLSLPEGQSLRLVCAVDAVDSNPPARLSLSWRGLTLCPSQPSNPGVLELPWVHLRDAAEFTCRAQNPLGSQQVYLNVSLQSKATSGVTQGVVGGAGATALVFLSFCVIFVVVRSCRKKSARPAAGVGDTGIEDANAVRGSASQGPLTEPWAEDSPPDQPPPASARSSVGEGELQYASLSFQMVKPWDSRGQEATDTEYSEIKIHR
# Trypanosoma cruzi = assay: Trypanosoma cruzi phosphomannomutase and mannose-1-phosphate guanylyltransferase assay; type: functional; settings: 10 µM
# [5] = molecular target: T2, Arginase-2, mitochondrial (Homo sapiens) (UniProt P78540); assay: in vitro enzyme assay to detect the production of urea directly proportional to the activity of Arginase II; type: functional; settings: 33.3 µM; further: in the data most compounds retested in dose-response had high values
# T2 sequence (whole entry): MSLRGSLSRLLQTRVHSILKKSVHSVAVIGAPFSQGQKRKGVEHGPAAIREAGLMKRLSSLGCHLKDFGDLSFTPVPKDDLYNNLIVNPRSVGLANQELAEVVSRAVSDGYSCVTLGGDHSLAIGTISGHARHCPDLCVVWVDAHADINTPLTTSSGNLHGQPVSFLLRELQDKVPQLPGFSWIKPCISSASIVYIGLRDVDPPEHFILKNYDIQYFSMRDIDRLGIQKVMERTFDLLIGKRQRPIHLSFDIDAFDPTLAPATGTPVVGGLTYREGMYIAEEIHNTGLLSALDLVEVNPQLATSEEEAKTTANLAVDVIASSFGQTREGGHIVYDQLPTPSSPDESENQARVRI
# [6] = molecular target: T3, Proteasome subunit beta (Trypanosoma cruzi) (UniProt O96673); assay: Trypanosoma cruzi proteasome chymotrypsin-like activity (TcProtChymo) assay.; further: in the data most compounds retested in dose-response had high values; type: functional; settings: 9.37 µM
# T3 sequence (whole entry): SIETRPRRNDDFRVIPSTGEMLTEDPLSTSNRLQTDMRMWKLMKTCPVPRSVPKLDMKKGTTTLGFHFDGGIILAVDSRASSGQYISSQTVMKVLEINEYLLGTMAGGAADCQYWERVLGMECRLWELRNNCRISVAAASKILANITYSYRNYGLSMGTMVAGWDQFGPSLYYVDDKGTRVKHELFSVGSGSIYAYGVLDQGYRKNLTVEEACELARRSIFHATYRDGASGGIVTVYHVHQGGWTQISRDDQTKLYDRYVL
# Homo sapiens = species: Homo sapiens; assay: To identify inhibition of the IFN signalling (Jak-Stat) pathway via expression of an eGFP reporter gene under the control of an IFN-stimulated response element (ISRE) containing MxA promoter.; type: functional; settings: 30 µM
# [7] = molecular target: T4, Tyrosyl-tRNA synthetase, putative (Trypanosoma cruzi (strain CL Brener)) (UniProt Q4DSP6); assay: Trypanosoma cruzi tyrosyl tRNA synthetase (TcYRS) _High Tyrosine SOP; type: functional; settings: 30 µM; further: in the data most compounds retested in dose-response had high values
# T4 sequence (whole entry): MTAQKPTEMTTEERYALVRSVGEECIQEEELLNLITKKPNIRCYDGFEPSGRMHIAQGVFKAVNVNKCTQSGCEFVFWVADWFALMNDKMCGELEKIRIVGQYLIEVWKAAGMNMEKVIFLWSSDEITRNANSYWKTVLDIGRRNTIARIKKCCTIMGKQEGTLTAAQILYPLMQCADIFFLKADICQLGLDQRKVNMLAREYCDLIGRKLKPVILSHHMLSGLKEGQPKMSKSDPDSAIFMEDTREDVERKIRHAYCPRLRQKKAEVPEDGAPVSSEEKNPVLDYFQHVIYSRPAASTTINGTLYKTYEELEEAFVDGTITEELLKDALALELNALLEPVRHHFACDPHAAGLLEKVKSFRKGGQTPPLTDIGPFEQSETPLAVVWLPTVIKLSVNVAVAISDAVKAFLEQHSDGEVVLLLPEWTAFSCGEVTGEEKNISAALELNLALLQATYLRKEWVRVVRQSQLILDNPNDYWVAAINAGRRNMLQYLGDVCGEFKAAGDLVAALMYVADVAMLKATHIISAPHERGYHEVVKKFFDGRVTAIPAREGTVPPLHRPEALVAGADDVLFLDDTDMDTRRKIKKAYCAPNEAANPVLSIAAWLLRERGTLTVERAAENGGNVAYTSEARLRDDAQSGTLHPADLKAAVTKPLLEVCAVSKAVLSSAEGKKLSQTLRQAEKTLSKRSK
# [8] = molecular target: T4, Tyrosyl-tRNA synthetase, putative (Trypanosoma cruzi (strain CL Brener)); assay: Trypanosoma cruzi tyrosyl tRNA synthetase (TcYRS) SOP; type: functional; settings: 30 µM
# [9] = molecular target: Chromo domain-containing protein 1 (Saccharomyces cerevisiae (strain ATCC 204508 / S288c) (Baker's yeast)) (UniProt P32657); assay: ScCHD-1 Enzyme Inhibition Assay; type: functional; settings: 30 µM; further: in the data most compounds retested in dose-response had high values
# Chromo domain-containing protein 1 (Saccharomyces cerevisiae (strain ATCC 204508 / S288c) (Baker's yeast)), sequence (P32657 whole entry, the tested form may be a part): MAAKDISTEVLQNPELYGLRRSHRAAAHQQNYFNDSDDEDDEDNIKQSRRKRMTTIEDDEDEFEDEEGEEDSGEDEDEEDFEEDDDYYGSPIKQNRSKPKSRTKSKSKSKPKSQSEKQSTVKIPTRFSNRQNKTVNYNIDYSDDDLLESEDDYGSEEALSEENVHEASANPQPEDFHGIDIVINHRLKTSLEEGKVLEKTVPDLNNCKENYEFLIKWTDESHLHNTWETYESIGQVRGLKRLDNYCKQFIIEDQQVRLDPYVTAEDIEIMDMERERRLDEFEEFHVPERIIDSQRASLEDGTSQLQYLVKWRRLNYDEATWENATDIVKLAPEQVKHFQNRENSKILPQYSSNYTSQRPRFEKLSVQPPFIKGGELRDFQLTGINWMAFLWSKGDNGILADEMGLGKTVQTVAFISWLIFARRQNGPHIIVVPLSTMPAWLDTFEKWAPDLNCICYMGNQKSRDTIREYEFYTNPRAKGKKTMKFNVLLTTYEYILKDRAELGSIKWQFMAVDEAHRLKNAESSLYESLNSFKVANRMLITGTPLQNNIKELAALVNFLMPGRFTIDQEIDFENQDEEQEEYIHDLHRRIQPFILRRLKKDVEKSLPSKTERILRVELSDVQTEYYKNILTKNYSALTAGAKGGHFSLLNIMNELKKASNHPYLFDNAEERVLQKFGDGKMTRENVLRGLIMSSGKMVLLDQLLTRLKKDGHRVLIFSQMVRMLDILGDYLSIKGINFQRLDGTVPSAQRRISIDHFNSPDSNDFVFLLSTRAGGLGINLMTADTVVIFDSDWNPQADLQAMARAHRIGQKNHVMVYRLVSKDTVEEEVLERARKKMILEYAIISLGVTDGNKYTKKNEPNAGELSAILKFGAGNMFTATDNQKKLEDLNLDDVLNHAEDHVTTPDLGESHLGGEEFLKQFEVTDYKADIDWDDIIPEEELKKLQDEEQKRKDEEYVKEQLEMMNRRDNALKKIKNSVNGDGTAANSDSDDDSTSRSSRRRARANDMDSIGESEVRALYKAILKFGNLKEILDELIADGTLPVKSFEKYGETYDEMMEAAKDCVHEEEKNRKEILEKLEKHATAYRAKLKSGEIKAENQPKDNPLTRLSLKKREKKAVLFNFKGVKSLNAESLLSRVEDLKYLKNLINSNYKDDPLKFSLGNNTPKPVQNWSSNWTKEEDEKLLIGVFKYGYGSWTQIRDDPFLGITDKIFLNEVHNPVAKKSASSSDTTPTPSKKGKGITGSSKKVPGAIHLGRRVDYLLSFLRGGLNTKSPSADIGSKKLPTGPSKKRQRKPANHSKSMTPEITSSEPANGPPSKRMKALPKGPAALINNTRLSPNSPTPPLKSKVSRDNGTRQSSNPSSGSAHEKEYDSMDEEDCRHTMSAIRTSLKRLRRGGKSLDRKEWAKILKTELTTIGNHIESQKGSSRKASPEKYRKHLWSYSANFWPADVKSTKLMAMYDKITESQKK
Compound,Percent Effect [1],Percent Effect [2],Percent Effect [3],Percent Effect [4],Percent Effect (Trypanosoma cruzi),Percent Effect [5],Percent Effect [6],Percent Effect (Homo sapiens),Percent Effect [7],Percent Effect [8],Percent Effect [9]
CC(=O)Nc1nc(C(=O)NC(C)c2ccc3c(c2)OCCO3)cs1 (stereo unspecified),-5.25%,18.2%,6.51%,-11.3%,5%,-4%,8.97%,14.6%,3.81%,21.2%,-21.9%
O=C(CCn1cncn1)NC1(c2cccc(Br)c2)CCC1,-3.55%,20.8%,1.67%,13.7%,3.44%,1.38%,10.5%,-1.82%,3.23%,16.1%,-9.17%
Cc1nc(C)n(CC2CCCN(CCc3ccncc3)C2)n1 (stereo unspecified),-3.33%,16.4%,0.226%,18.2%,2.35%,1.36%,15.6%,-0.0927%,7.53%,17.5%,-9.61%
CC(C)n1ccnc1CN1CCCN(C(=O)COC2CCCC2)CC1,-2.6%,3.8%,6.6%,4.27%,-1.74%,-2.8%,4.29%,2.51%,-1.04%,2.53%,-6.72%
Cc1ccn(-c2ccccc2NCc2cccnc2C)n1,-0.328%,0%,2.86%,-2.06%,-0.196%,0%,3.02%,17.4%,-1.07%,-2.5%,-0.646%
CN(C)C(=O)CC1CC2(CCN(C(=O)N(C)C)CC2)Oc2ccccc21 (stereo unspecified),-2.94%,8.11%,-0.534%,-1.19%,-4.79%,2.73%,9.53%,4.7%,1.07%,6.17%,-4.24%
O=C(O)c1nnn(-c2ccc(F)c(F)c2)c1-c1ccncc1,-2.11%,13.2%,4.49%,-2.68%,-3.6%,4.73%,20.6%,-18.7%,2.13%,2.6%,-1.59%
O=C(NCc1cc(=O)n2c(n1)CN(CC1CCOC1)CCC2)C1CC1 (stereo unspecified),0.233%,2.74%,-1.09%,5.91%,6.35%,-0.399%,6.76%,-4.97%,3.12%,11.1%,-3.69%
CNC(=O)CS(=O)(=O)C1CCN(S(=O)(=O)C2CC2)CC1,-3.71%,0%,-0.0113%,-2.43%,0.979%,1.36%,4.79%,3.03%,3.23%,5%,-0.451%
Cc1cc(CN2CCOC(CN(C)C)C2)no1 (stereo unspecified),-5.93%,5.41%,-1.25%,0.559%,-4.92%,1.66%,-2.15%,14.9%,1.98%,1.22%,6.53%
CC(NC(=O)NCCCN(C)S(C)(=O)=O)c1cccc(Cl)c1 (stereo unspecified),1.78%,6.33%,0.875%,-4.21%,-2.97%,0.215%,11.8%,13.8%,9.38%,7.59%,0.197%
Cc1cc(C)n(C2CN(CC(=O)N3CCOCC3)C2)n1,-2.95%,1.27%,6.75%,3.92%,0.103%,3.66%,11.2%,-2%,10.4%,7.59%,0.125%
COCCNc1ccc(CNC(=O)Nc2cn[nH]c2)cc1,-0.0653%,20.2%,-7.85%,0.901%,-10.5%,3.42%,1.06%,20.9%,3.45%,11.4%,-5.01%
CCNC(c1cccnc1)c1cc(C)cc(C)c1 (stereo unspecified),-3.46%,-3.8%,4.33%,-1.27%,2.15%,-4.52%,5.83%,-28.2%,0%,5.06%,2.53%
CN(C)C1CCN(C(=O)NCc2ccc(Cn3cncn3)cc2)CC1,-4.29%,-5.41%,-5.16%,28.9%,9.85%,-2.38%,14.5%,6.43%,5.82%,17.1%,-10%
COc1cccc(CN2CCCC(Nc3cccc(F)c3)C2)c1O (stereo unspecified),-5.42%,10.8%,-4%,18.7%,7.33%,2.23%,5.24%,0.464%,3.23%,11.1%,-12.4%
Cc1nn(C)c(C)c1C1COCCN1C(=O)c1ccccc1 (stereo unspecified),-2.83%,5.2%,-2.73%,2.06%,6.74%,3.2%,-1.01%,7.76%,2.91%,12.2%,11.3%
CC(C)c1nn(C)c(N2CCOCC2)c1CNC(C)c1cccs1 (stereo unspecified),-3.9%,-13.2%,-6.19%,-4.57%,-2.71%,-1.08%,1.44%,-28.8%,11.3%,18.5%,-4.62%
O=C1CC(c2ccc(C(=O)O)cc2)c2ncn(-c3ccccc3)c2N1 (stereo unspecified),-4.54%,9.33%,-172%,-2.38%,0.786%,-8.63%,19.2%,2.29%,9.52%,7.69%,-7.97%
CCc1nc(CN2CCCN(Cc3cnn(C)c3)CC2)no1,2.29%,5.48%,-1.06%,0.0732%,-2.35%,0%,17.2%,3.79%,4.3%,12.5%,-13.7%
CCN(CC)C(=O)CCNC(=O)N1CCC(c2ccccc2)C1 (stereo unspecified),-1.34%,0%,-3.55%,1.13%,0.772%,-4.29%,0.172%,15.7%,0.529%,4.88%,0.238%
